# Legend:
# Experiment in all cases: PBM binding z-score (relative to random genomic background probes); higher = stronger binding; sequences stand for … in GC…GCGATTGACAGCGTAGAATGAAGG
# [1] = system: RARb homodimer (NR concentration 270 nM)
# Method in brief: (§1)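 Binding z-scores take random background probes as their reference. They come from custom Agilent 4×180K protein-binding microarrays incubated 1 h with ligand-free nuclear receptor dimers, with antibodies against each partner (one per run) detecting binding. Scanned fluorescence was regression-normalized.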
# [2] = system: RARg:RXRa (NR concentration 270 nM, RXRa partner concentration 90 nM)
# Method in brief: as §1
# [3] = system: RARg homodimer (NR concentration 270 nM)
# Method in brief: as §1
# [4] = system: RXRa DBDmut IVT, anti-RXR (DBD mutation: RXRa K156A/R161A, NR concentration 90 nM)
# Method in brief: as §1
# [5] = system: RXRa homodimer (NR concentration 180 nM)
# Method in brief: as §1
# [6] = system: THRa:RXRa (NR concentration 90 nM, RXRa partner concentration 90 nM)
# Method in brief: as §1
# [7] = system: THRa homodimer (NR concentration 90 nM)
# Method in brief: as §1
# [8] = system: VDR homodimer (NR concentration 270 nM)
# Method in brief: as §1
Sequence,PBM binding z-score [1],PBM binding z-score [2],PBM binding z-score [3],PBM binding z-score [4],PBM binding z-score [5],PBM binding z-score [6],PBM binding z-score [7],PBM binding z-score [8]
CCTACTGGGCCAAGGTCTTTGATCAGTCAAAGCA,0.263,-0.131,-0.0886,-1,-0.568,0.0825,-0.301,-0.659
TCATATAGGTGAAAGGTGAAAGTCGGTGTGGTAA,2.31,3.45,1.46,2,4.53,2.15,0.384,0.0995
CGAACTAGGTCACCACGACAGTGAAGAGGTTGGA,3.15,4.59,5.39,1.66,3.31,3.02,1.16,0.592
ATATGTAGATTAGGGTCATTCAGAAAGTAGGGAA,3.09,3.47,2.29,2.09,4.53,3.9,2.95,3.14
CGAACTAGGTCACCAGGACAGTGACGAGGTTGGA,3.61,4.59,5.52,1.22,3.43,3.55,1.99,0.698
CCGAGTAGGTTACGAGCGGGCATTCAGTGCGAAT,0.628,0.683,0.688,0.309,0.313,1.23,-0.803,-0.206
CCTACTGGGCGATTCAGAGGTCATTGATCATATG,3.62,3.12,2.1,0.873,3.28,2.83,0.887,2.83
ATACCAAGGTTATCGTGAGGTCGTTGATACTAAC,2.36,4.49,2,2.26,3.2,4.2,2.91,3.67
CGAACTAGGTCACCAGGACAGTGCAGAGGTTGGA,3.73,4.5,5.27,1.53,3.58,3.36,2.27,0.862
ATATGTACGTTAGGGTCATTCAGAAAGTAGGGAA,2.98,3.78,2.71,2.3,4.98,3.78,2.87,3.98
CGTCCAAGGGCAGCAGGTCAGTGAAAGCGACGTG,2.99,2.31,2.9,0.247,0.676,1.28,-0.115,0.0968
CGGACTGGGGCAAAGGTTACCATACTCAGTACGA,2.31,3.75,1.9,0.0322,3.79,2.1,0.079,0.18
CCTAGTTGGTCAGGAGGTCCCACACCGGATATGA,0.775,0.48,0.629,-0.686,0.0541,-0.131,0.411,0.335
CCCGCTAGGTCATGGTCAGCTAATCTACAGTATG,3.38,4,4.55,1.57,3.06,3.21,1.91,0.379
CGTCAAAGTTAAAGGTAACGTAACAGAAAGCAGC,0.442,0.799,0.833,0.0376,0.816,0.694,-0.0792,-0.165
CCGAGTAGATTACGAGGGGGCATTCAGTGCGAAT,1.12,1.31,0.84,1.36,0.919,1.85,-0.0543,3.03
ACTATCAGGCCAAGGGTCACTCAAGATTAGTCCG,3.89,4.3,3.73,1.23,4.05,3.35,0.937,1.45
CCTAGTTGGTCAGGTGGTCACACACCGGATATGA,1.48,1.03,1.38,-0.358,0.463,0.254,0.259,0.314
CCGAGTAGGTTACGAGGGGGCAGTCAGTGCGAAT,2.02,2.81,2.42,0.582,1.55,3.29,0.478,1.68

Sequence,PBM binding z-score [1],PBM binding z-score [2],PBM binding z-score [3],PBM binding z-score [4],PBM binding z-score [5],PBM binding z-score [6],PBM binding z-score [7],PBM binding z-score [8]
CGAACTAGGACACCAGGACAGTGAAGAGGTTGGA,0.545,0.367,0.797,0.0708,0.0879,1.83,1.24,0.472
CCCAGTAGGTTACGAGGGGGCATTCAGTGCGAAT,2.13,3.35,2.76,0.746,2.04,3.89,0.525,3.62
CCTAGATGGTCAGGAGGTCACACACCGGATATGA,4.09,5.06,4.28,0.392,4.73,3.5,2.26,2.68
CGTCCAAGGTCAGCAGGTGAGTGAAAGCGACGTG,3.84,5.23,6.27,2.47,3.87,3.28,1.95,0.692
TCATATAGGTTAAGGTGAAAGTCGAACGATATGA,1.66,2.3,2.08,0.797,2.45,3.33,2.71,0.253
CGAACTAGGTCACCAGGACGGTGAAGAGGTTGGA,3.1,4.28,5.25,0.756,3.01,3.04,0.961,0.435
TAGCCTAGGTCATTCAGGGGCCAGAATAGAAAGC,3.56,5.97,4.58,2.09,3.18,3.54,0.459,1.19
AGTCAAAGTTCACGAGGTAACGTAAGATTCAGCT,4.91,6.34,7.02,4.45,6.24,3.61,1.34,3.84
CTATGGAGGTTAAGGGGGTCATTCAGTTTGAAAG,4.08,5.71,4.46,3.59,6.48,4.04,2.95,6.81
CCTGCTCGGTCAATGGTCAGCTAAAGCAGCTCGC,1.62,1.65,2.47,0.331,0.053,-0.136,-0.403,-0.799
ACTAGTAGGCCAAGGGTCACTCAAGATTAGTCCG,3.88,4.22,4.21,0.602,4.54,2.6,0.197,1.36
TCGCGTAGGTTACGGGGGCATTCAGGGATGAAGA,2.37,3.63,2.87,1.99,3.08,3.93,1.5,2.44
AATACAGGGACATCGTAGGCCAGAGTACGCACAG,0.605,0.131,0.818,0.223,-0.000453,1,0.426,0.53
CCGAGTAGGTTACGAGGGGCCATTCAGTGCGAAT,1.53,1.3,1.23,0.177,0.889,3.34,-0.418,0.802
ATATGTAGGTTAGGGTCATTCAAAAAGTAGGGAA,3.59,4.25,3.19,2.67,5.4,4.28,3.27,3.17
CTATGTAGGTTAAGGTGGTCATTCAGTTTGAAAG,1.42,1.02,1.05,0.518,1.08,1.36,0.282,0.721
TAGCCTAGGTCATGCGGGTCAGTATAGTGTCGGC,4.27,4.91,4.9,1.07,4.2,3.75,1.35,2.26
ATATGAAGGTTAGGGTCATTCAGAAAGTAGGGAA,3.58,4.37,3.36,2.29,5.38,4,3.15,4.12
ATCTCTAGGTAAATGTTCAGTGAATCCCGAGGAT,-0.29,0.459,0.485,-0.155,0.162,0.097,0.171,-0.0904

Sequence,PBM binding z-score [1],PBM binding z-score [2],PBM binding z-score [3],PBM binding z-score [4],PBM binding z-score [5],PBM binding z-score [6],PBM binding z-score [7],PBM binding z-score [8]
TCTTGTTGATCAAAGGTTAAGAAAGCCGAAGCCT,1.89,1.64,1.11,0.76,2.64,1.58,-0.291,0.435
CTAACTAGGTCACGAAAGGTCAAAGTCGAATGAC,5.7,7.92,8.55,2.56,8.14,5.08,2.55,3.54
CGAACTAGGTCAAAGGACAGTGACAGGCGACGTA,3.39,4.39,5.1,1.78,3.89,2.69,0.589,0.435
TCGAGTAGGTTACGGGGGCATTCGGGGATGAAGA,2.34,3.52,2.38,1.85,2.92,4.01,1.63,3.83
TTACCAAGGTGAAGGTCGTGGATCCCTCTGTAGA,2.22,1.86,1.49,0.01,2.63,2.79,1.11,0.222
CAATGTAGGTTAAGGGGGTCATTCAGTTTGAAAG,4.09,5.27,3.94,3,5.94,3.9,2.81,6.76
ATATGTAGGTTAGGGTCATTTAGAAAGTAGGGAA,3.38,3.86,2.8,2.29,5.07,4.06,3.22,3.84
TCGAGTAGGTTACGGGGGAATTCAGGGATGAAGA,1.1,1.42,1.05,0.995,1.37,1.93,0.716,0.477
ACTCGGAGGACAAAGGTCAGAACTACGCCAGTGA,3.96,5.75,4.61,1.08,4.75,3.28,0.786,0.984
ATATGTAGGATAGGGTCATTCAGAAAGTAGGGAA,2.75,3.19,2.22,1.78,4.32,3.59,2.24,3.42
CAAACTAGGTCACGAAAGGTCAAATTCGAATGAC,5.85,7.7,8.41,2.5,8.21,5.14,2.56,3.46
CCGAGCAGGTTACGAGGGGGCATTCAGTGCGAAT,2.17,3.02,2.4,1.56,2.21,3.81,0.885,3.5
CGAACTAGGACAAAGGACAGTGAAAGGCGACGTA,0.856,0.618,1.24,-0.1,0.0792,0.519,-0.508,-0.415
CGTCAAAGTTCAACTAAGGTAACGTATAGCACGC,4.33,5.92,6.62,4.32,4.78,5.26,1.89,4.37
GATACAGGGTCAAGGCCAGAATACGCGTATTGAT,3.49,5.5,4.93,2.08,5.95,3.62,1.21,1.6
CGTACTAGGTCACCAGGACAGTGAAGAGGTTGGA,3.24,4.42,5.34,1.55,3.04,3.22,1.88,0.631
CGAACTAGGTCACCAGGACACTGAAGAGGTTGGA,3.48,4.62,5.4,1.56,3.65,3.83,2.39,0.607
CTATGTAGGTTAAGGGGGTCTTTCAGTTTGAAAG,1.69,1.56,1.25,0.662,1.48,1.94,0.841,1.31

# — the supplement of paper PMC6555819
